# Measured values taken from PubChem BioAssay (NCATS).
# Records with an inconclusive call do not appear. A call without a number means that no potency is given here. Calls of active or inactive are those of the source. Unless noted, the call rests on the fitted dose curve; in most records, active means well fitted curve in the direction sought with a large enough effect; inconclusive means small, poorly fitted or top-dose-only effect, or another doubt; inactive means no such curve, though single readings can be large; an effect the other way counts as inactive or inconclusive.
# Legend:
# [1] = molecular target: Cytochrome P450 1A2 (Homo sapiens) (UniProt P05177); experiment: p450-cyp1a2 (AID 410; calls by dose curve; further: potency means the concentration at half of the fitted maximal effect)
# Cytochrome P450 1A2 (Homo sapiens), sequence (P05177 whole entry, looked up): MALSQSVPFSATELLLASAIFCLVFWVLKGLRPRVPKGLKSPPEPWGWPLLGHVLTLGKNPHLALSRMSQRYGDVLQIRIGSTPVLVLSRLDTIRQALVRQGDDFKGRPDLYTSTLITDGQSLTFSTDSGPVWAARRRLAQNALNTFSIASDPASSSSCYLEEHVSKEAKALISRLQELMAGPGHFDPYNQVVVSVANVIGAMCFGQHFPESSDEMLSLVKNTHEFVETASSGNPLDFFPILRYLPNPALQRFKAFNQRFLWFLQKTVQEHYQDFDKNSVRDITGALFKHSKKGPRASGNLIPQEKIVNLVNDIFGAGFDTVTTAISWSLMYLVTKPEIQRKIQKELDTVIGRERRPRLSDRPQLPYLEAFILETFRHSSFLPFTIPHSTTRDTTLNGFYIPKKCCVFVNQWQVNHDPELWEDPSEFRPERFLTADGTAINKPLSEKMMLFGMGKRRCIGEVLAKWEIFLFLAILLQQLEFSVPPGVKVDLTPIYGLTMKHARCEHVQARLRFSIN
# Outline: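 20nM CYP1A2, 100uM Luciferin-ME (=Km), 100mM KPO4; cpd 10 min RT; +NADPH regen, 60 min RT; stop/detect 20 min; luminescence. Normalized to furafylline 57 uM = full inhibition.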
# [2] = molecular target: Glucocorticoid receptor (Homo sapiens) (UniProt P04150); experiment: GR-GFP Redistribution (AID 450;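 active means compounds whose dose series gives a full or clear partial fitted curve of increased nuclear translocation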; further: potency means the concentration at half of the fitted maximal effect)
# Glucocorticoid receptor (Homo sapiens), sequence (P04150 whole entry, looked up, the tested form may be a part): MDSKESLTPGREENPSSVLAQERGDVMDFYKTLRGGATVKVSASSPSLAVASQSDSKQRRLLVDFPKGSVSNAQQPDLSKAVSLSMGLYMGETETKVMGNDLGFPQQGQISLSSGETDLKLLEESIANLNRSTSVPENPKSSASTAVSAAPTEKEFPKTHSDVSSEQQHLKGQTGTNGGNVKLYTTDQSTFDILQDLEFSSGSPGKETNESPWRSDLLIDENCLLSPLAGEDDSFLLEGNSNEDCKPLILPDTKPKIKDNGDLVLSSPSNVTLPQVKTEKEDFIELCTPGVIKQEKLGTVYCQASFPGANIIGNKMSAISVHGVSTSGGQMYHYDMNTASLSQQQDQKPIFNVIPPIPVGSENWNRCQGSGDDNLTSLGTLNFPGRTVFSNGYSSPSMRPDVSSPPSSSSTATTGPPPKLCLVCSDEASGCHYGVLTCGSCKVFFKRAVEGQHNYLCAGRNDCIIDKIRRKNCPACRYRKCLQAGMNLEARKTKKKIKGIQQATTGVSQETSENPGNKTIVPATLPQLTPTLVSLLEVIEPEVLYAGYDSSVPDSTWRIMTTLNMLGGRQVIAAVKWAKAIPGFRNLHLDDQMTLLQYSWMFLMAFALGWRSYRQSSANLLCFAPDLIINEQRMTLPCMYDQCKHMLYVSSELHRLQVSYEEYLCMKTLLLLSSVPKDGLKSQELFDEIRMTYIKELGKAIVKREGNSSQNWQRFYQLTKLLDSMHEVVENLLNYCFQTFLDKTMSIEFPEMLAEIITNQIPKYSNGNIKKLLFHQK
# [3] = molecular target: Glucocorticoid receptor (Homo sapiens) (UniProt P04150); experiment: GR-EFC Redistribution (AID 451; calls by dose curve; further: potency means the concentration at half of the fitted maximal effect); conditions: CHO-K1 GR-EFC translocation, beta-gal luminescence, 2 h
# Outline: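 Translocation of GR-ED fusion to nuclear EA restores b-gal, read by luminescence after 1 h room-temperature detection. Engineered CHO-K1 biosensor cells, 1,000/well, exposed 2 h at 37 C to titrations up to 46 uM final.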
# [4] = molecular target: Mitogen-activated protein kinase 10 (Mus musculus) (UniProt Q61831); experiment: JNK3 AlphaScreen Assay (AID 530; active means well fitted curve in either direction with a large enough effect, not every such curve was filed as active;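 further: kinase came from lysate of stimulated human HepG2 cells; signal reports phosphorylation of biotinylated GST-cJun 1-79 at Ser73 with 10 µM ATP; series mostly up to about 57 µM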)
# Outline: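 Kinase buffer: 20 mM Tris-HCl pH 7.6, 10 mM MgCl2, 1 mM DTT, 0.1 mM Na3VO4, 0.01% Tween-20; ATP 10 uM. Substrate biotin-GST-cJun(1-79), enzyme from activated HepG2 lysates. Detection by Ser73 phospho-antibody AlphaScreen.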
# [5] = molecular target: 3',5'-cyclic-AMP phosphodiesterase 4B (Homo sapiens) (UniProt Q07343); experiment: qHTS Assay for Inhibitors of PDE-IV (AID 607; active means well fitted activation curve with a large enough effect in the main read-out, with a control signal flat, not every such curve was filed as active)
# 3',5'-cyclic-AMP phosphodiesterase 4B (Homo sapiens), sequence (Q07343 whole entry, looked up): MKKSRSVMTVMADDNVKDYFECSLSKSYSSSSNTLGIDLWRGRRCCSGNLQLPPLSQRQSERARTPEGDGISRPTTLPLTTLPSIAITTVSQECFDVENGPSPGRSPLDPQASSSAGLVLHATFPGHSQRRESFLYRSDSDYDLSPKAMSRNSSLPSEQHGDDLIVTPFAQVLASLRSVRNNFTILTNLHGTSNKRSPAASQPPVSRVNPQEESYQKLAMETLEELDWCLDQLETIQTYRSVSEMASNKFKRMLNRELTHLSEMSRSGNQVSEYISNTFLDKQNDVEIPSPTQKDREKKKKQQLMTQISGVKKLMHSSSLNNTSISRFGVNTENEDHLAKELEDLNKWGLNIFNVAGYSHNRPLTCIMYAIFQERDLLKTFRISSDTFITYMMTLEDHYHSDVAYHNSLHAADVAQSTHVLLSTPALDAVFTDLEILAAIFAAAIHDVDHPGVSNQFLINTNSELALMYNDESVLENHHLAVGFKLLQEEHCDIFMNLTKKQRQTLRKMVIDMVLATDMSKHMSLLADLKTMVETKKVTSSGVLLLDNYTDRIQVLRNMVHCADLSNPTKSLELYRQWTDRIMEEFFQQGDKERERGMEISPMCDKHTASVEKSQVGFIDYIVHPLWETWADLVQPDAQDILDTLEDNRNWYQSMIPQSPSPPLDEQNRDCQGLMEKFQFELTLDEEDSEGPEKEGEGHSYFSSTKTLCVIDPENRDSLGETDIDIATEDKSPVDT
# Outline: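 ACTOne HEK293 cells carry a modified cAMP-gated CNG channel and express endogenous PDE4; plated 1000 cells/well, compounds up to 22.9 uM final. Membrane-potential dye fluorescence (ex 535/em 590) was read; parental cells received 10 uM forskolin + 100 uM RO 20-1724.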
# [6] = molecular target: Cytochrome P450 2D6 (Homo sapiens) (UniProt P10635); experiment: qHTS Assay for Inhibitors and Substrates of Cytochrome P450 2D6 (AID 891);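 further: luciferin methyl ether substrate demethylated by CYP2D6 with NADPH regeneration; nearly all actives have a fitted effect of over 60% in size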
# Cytochrome P450 2D6 (Homo sapiens), sequence (P10635 whole entry, looked up): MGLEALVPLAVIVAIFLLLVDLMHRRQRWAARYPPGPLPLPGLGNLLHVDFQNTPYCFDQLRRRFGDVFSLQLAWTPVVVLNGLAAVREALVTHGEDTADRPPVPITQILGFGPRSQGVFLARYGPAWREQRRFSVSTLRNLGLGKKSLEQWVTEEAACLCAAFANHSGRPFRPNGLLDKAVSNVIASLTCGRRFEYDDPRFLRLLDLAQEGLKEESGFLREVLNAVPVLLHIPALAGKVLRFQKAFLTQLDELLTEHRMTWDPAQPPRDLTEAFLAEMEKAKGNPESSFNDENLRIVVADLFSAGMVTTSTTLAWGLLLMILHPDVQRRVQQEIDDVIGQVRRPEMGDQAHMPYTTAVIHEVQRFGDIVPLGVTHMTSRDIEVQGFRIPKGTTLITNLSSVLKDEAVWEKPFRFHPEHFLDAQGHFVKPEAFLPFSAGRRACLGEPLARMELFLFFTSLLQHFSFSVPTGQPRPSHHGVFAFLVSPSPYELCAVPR
# Outline: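 Luminescent read-out of luciferin formed by 5 nM human CYP2D6 demethylating 30 uM Luciferin-ME EGE (Km level) over 60 min at room temperature after NADPH regeneration addition. Data normalized to full inhibition by 1.43 uM quinidine.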
# [7] = molecular target: Cytochrome P450 2C19 (Homo sapiens) (UniProt P33261); experiment: qHTS Assay for Inhibitors and Substrates of Cytochrome P450 2C19 (AID 899); further: nearly all actives have a fitted effect of over 60% in size
# Cytochrome P450 2C19 (Homo sapiens), sequence (P33261 whole entry, looked up): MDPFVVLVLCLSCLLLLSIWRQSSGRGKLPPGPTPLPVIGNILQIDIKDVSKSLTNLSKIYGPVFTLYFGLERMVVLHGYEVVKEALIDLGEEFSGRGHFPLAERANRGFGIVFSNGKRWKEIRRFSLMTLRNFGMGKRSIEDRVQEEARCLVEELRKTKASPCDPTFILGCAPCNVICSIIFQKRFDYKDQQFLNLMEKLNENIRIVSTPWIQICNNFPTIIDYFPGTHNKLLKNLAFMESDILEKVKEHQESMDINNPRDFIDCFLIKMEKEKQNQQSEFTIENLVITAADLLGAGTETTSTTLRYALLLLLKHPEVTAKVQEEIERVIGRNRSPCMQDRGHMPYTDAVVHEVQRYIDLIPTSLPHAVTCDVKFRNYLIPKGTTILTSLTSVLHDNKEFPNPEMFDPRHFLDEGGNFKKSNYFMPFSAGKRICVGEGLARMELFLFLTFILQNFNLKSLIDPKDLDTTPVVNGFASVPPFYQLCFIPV
# Outline: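 Reactions contain 5nM enzyme, 10uM Luciferin-H EGE (KM) and 50mM KPO4; compound preincubates 10 min at 37C, NADPH regeneration starts turnover for 60 min. Luminescence after detection reagent gives activity.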
# [8] = molecular target: Cytochrome P450 2C9 (Homo sapiens) (UniProt P11712); experiment: qHTS Assay for Inhibitors and Substrates of Cytochrome P450 2C9 (AID 883); further: nearly all actives have a fitted effect of over 60% in size
# Cytochrome P450 2C9 (Homo sapiens), sequence (P11712 whole entry, looked up): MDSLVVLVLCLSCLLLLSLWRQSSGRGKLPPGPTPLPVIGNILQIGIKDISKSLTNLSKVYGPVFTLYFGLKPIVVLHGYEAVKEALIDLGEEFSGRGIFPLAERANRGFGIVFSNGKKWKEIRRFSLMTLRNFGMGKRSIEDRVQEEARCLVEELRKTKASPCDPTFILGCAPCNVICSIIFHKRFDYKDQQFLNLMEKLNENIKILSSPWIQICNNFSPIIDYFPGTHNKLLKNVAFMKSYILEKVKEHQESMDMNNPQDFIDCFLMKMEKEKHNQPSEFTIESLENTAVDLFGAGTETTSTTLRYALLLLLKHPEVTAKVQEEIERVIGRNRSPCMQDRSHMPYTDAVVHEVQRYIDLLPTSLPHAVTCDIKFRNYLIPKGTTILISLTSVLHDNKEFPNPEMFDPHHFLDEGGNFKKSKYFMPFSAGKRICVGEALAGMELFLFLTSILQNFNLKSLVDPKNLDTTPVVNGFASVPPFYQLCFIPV
# Outline: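 Turnover of Luciferin-H (100uM, KM) by 10nM human CYP2C9 was measured over 60 min at 37C with NADPH regeneration; inhibitors and some substrates reduce luminescence. Data normalized to sulphaphenazole 57uM.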
# [9] = molecular target: Ubiquitin carboxyl-terminal hydrolase 1 (Homo sapiens) (UniProt O94782); experiment: Inhibitors of USP1/UAF1: Pilot qHTS (AID 504865);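 further: rhodamine fluorescence freed from ubiquitin-rhodamine substrate followed over time; top concentration of the series differs between compounds; nearly all actives have a fitted effect of over 35% in size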
# Outline: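 1nM USP1/UAF1 + cpd, 15 min RT; start w/ Ub-Rho 150nM final; kinetic FL 480/540 nm, 6 reads q60 s. Buffer 50mM HEPES pH 7.8, 0.5mM EDTA, 1mM TCEP, 0.01% Tween-20, 0.1 mg/ml BSA.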
# [10] = molecular target: DNA dC->dU-editing enzyme APOBEC-3G (Homo sapiens) (UniProt Q9HC16); experiment: qHTS for inhibitors of Vif-A3G interactions: Validation (AID 588379)
# Outline: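 Yellow fluorescence (Ex 488, Em 500-530) of Vif-coexpressing HeLa A3G-eYFP cells, scanned by Acumen cytometer, reports blocked A3G degradation. Cells plated at 700/well overnight at 37 deg C before compound addition, then a further overnight compound incubation at 37 deg C.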
# [11] = molecular target: Androgen receptor (Homo sapiens) (UniProt P10275); experiment: qHTS assay for small molecule agonists of androgen receptor signaling (AID 588515; active means well fitted curve in the direction sought with a large enough effect in the signal ratio, with a control signal flat; the % refers to the signal ratio); conditions: AR-UAS-bla HEK293, beta-lactamase ratio, agonist 16 h; stronger effect = higher value
# Androgen receptor (Homo sapiens), sequence (P10275 whole entry, looked up): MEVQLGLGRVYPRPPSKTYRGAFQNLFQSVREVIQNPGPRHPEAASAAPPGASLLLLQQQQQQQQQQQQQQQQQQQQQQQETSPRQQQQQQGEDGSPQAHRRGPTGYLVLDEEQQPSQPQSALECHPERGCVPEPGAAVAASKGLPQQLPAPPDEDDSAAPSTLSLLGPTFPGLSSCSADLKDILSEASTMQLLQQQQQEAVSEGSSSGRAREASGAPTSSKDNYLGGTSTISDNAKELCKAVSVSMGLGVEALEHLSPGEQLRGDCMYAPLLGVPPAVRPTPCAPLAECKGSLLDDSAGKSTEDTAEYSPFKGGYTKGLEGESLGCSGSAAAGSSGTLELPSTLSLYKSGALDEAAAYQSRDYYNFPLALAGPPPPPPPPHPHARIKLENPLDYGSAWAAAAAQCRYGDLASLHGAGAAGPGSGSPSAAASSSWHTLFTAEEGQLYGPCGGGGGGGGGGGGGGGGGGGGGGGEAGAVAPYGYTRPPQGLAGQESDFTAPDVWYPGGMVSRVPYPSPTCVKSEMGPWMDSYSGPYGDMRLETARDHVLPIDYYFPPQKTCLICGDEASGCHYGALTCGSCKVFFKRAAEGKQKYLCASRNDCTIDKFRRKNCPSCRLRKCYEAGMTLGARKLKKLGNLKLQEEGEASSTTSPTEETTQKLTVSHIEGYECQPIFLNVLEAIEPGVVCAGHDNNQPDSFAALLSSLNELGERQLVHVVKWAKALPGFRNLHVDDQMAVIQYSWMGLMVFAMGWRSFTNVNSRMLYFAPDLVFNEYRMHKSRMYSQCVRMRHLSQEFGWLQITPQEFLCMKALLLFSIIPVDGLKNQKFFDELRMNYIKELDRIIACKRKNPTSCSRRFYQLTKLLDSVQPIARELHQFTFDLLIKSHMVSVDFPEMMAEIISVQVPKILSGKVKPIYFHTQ
# Outline: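 Stimulation of an AR-responsive β-lactamase reporter in GripTite HEK293 cells was measured after 16 h compound exposure at 37 °C, via CCF4 fluorescence after 2 h RT. EC50 from Hill fits, normalized to R1881 at 30 nM.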
# [12] = molecular target: Androgen receptor (Homo sapiens) (UniProt P10275); experiment: qHTS assay for small molecule antagonists of androgen receptor signaling (AID 588516; active means well fitted curve in the direction sought with a large enough effect in the signal ratio, with a control signal flat, not every such curve was filed as active; the % refers to the signal ratio)
# Outline: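 HEK293 AR-UAS-bla cells, 10% dialyzed FBS medium; cpd titration + R1881 10 nM final, 16 h 37 C; CCF4 2 h RT; FRET ratio; IC50/efficacy via Hill fit.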
# [13] = molecular target: Bile acid receptor (Homo sapiens) (UniProt Q96RI1); experiment: qHTS assay for small molecule antagonists of farnesoid X receptor signaling (AID 588526; calls by dose curve)
# Outline: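 Beta-lactamase reporter antagonist mode: HEK293T FXR-UAS-bla cells, titrated compound, CDCA stimulation, 16 h 37 C, CCF4 dye 2 h RT. Data normalized to CDCA 50 uM and DMSO; Hill-fit IC50.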
# [14] = molecular target: Glucocorticoid receptor (Homo sapiens) (UniProt P04150); experiment: qHTS assay for small molecule agonists of glucocorticoid receptor signaling (AID 588532; active means well fitted curve in the direction sought with a large enough effect in the signal ratio, with a control signal flat; the % refers to the signal ratio); conditions: HeLa MMTV-bla, beta-lactamase ratio, agonist, 18 h; stronger effect = higher value; percent of dexamethasone control, DMSO zero
# Outline: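 Using MMTV-bla HeLa cells in medium with 1% stripped FBS and 25 mM HEPES, compounds were titrated and incubated overnight-length (18 h). Beta-lactamase cleavage of CCF4 was quantified by dual-emission fluorescence.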
# [15] = molecular target: Peroxisome proliferator-activated receptor gamma (Homo sapiens) (UniProt P37231); experiment: qHTS assay for small molecule antagonists of peroxisome proliferator-activated receptor gamma signaling (AID 588537; active means well fitted inhibition curve with a large enough effect in the signal ratio, with a control signal flat, not every such curve was filed as active; the % refers to the signal ratio;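 further: reporter cells co-stimulated with 50 nM rosiglitazone agonist during compound treatment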)
# Peroxisome proliferator-activated receptor gamma (Homo sapiens), sequence (P37231 whole entry, looked up): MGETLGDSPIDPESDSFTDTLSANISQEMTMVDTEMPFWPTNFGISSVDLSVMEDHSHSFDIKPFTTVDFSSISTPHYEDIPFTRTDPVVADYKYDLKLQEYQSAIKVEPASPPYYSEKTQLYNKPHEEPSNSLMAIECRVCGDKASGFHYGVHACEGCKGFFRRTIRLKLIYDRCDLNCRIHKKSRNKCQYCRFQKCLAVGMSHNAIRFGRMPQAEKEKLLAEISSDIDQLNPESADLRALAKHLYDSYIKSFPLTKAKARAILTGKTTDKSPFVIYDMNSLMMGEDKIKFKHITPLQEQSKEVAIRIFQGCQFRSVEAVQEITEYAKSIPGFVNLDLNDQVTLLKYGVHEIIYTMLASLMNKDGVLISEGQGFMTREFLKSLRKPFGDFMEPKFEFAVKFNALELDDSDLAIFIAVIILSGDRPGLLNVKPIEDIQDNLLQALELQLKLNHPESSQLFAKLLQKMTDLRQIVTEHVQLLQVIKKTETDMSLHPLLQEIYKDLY
# Outline: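 Cell-based beta-lactamase assay; GW9662 served as the antagonist control. Stimulation used rosiglitazone, final 50 nM, 16 h, 37 C.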
# [16] = molecular target: Vitamin D3 receptor (Homo sapiens) (UniProt P11473); experiment: qHTS assay for small molecule agonists of vitamin D receptor signaling (AID 588543; calls by dose curve)
# Outline: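 β-lactamase reporter, VDR-UAS-bla HEK293T, agonist mode. Cells plated 5 h at 37 °C, compound titration 16 h at 37 °C, CCF4 dye 2 h RT, ratio 460/530 nm. Hill fit → EC50, efficacy vs 50 nM 1α,25-(OH)2D3.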
# [17] = molecular target: Thyroid hormone receptor beta (Homo sapiens) (UniProt P10828); experiment: qHTS assay for small molecule agonists of thyroid hormone receptor beta signaling (AID 588545; calls by dose curve)
# Outline: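 In this cell-based screen, titrated compounds act on HEK 293 cells held in medium with 2% charcoal/dextran FBS, NEAA and pyruvate for 18 hrs at 37 C. Responses are expressed relative to T3 (10 nM) as 100% and basal DMSO as 0%.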
# [18] = qHTS assay for small molecule antagonists of retinoid X receptor alpha signaling (AID 588546; active means well fitted inhibition curve with a large enough effect in the signal ratio, with a control signal flat, not every such curve was filed as active; the % refers to the signal ratio;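 further: cells stimulated with 9-cis-retinoic acid as agonist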); conditions: HEK293T RXRa-UAS-bla, beta-lactamase ratio, antagonist mode; measured here: W530 green channel, cytotoxicity proxy
# Outline: (§1)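 Beta-lactamase reporter inhibition, read as CCF4 fluorescence ratio (ex 405, em 460/530 nm) after 2 h at RT. HEK293T UAS-bla cells, 2500/well, were stimulated with 9-cis-RA at 500 or 100 nM final alongside test compound for 18 h at 37 C.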
# [19] = molecular target: Retinoic acid receptor RXR-alpha (Homo sapiens) (UniProt P19793); experiment: as above; conditions: HEK293T RXRa-UAS-bla, beta-lactamase ratio, antagonist mode
# Outline: as §1
# [20] = qHTS assay for small molecule agonists of the antioxidant response element (ARE) signaling pathway (AID 651741; active means well fitted activation curve with a large enough effect in the signal ratio; the % refers to the signal ratio; further: potency means the concentration at half of the fitted maximal effect)
# Outline: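 Agonist activity is measured as ARE-driven beta-lactamase expression in a stable HepG2 reporter line, using 16 h compound treatment at 37 C and a FRET substrate fluorescence readout after 2 h.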
# [21] = qHTS assay for small molecule activators of the nuclear factor-kappa B (NF-kB) signaling pathway (AID 651749; active means well fitted activation curve with a large enough effect in the signal ratio; the % refers to the signal ratio; further: series mostly up to about 77 µM); conditions: NF-kB-bla ME-180 cells, beta-lactamase FRET ratio, 16 h; stronger effect = higher value
# Outline: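 FRET-based beta-lactamase detection in ME-180 cells reports NF-kB response-element-driven transcription following overnight (16 hr) compound treatment.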
# [22] = qHTS assay for environmental chemicals that activate the Aryl hydrocarbon Receptor (AhR) signaling pathway (AID 651777); conditions: 1A2-DRE human hepatoma cells, luciferase, 24 h; activation: stronger effect = higher value; further: nearly all actives have a fitted effect of over 15% in size
# Outline: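 Luminescence (One-Glo, 30 min, room temperature) reports AhR-driven luciferase in stably transfected human hepatoma cells bearing DRE and CYP1A2 promoter. Cells (1,200/well) were treated with compound for 24 hr at 37 C in qHTS format.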
# [23] = molecular target: Peroxisome proliferator-activated receptor alpha (Homo sapiens) (UniProt Q07869); experiment: qHTS assay for small molecule agonists of the peroxisome proliferator-activated receptor alpha (PPARalpha) signaling pathway (AID 651778); conditions: PathHunter PPARalpha complementation, chemiluminescence, 6 h; max response: stronger effect = higher value
# Outline: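 Chemiluminescence from complemented enzyme reported PPARalpha activation in cells after 6 hr of compound treatment at 37 C. The detection reagent was incubated for 60 min at room temperature, and compounds were scored as agonists.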
# [24] = qHTS assay for small molecule agonists of the antioxidant response element (ARE) signaling pathway measured by Nrf2-dependant transcriptional activity (AID 720636; active means well fitted curve in the direction sought with a large enough effect in the repeat runs; an effect the other way counts as inactive or inconclusive)
# Outline: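 Nrf2-dependent transcription read as ONE-Glo luciferase signal from ARE-luc HepG2 reporter cells after 16 hr compound treatment at 37 C, 5% CO2, in assay medium with 1% dialyzed FBS.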
# [25] = qHTS assay for small molecule agonists of the antioxidant response element (ARE) signaling pathway measured by Nrf2-dependant transcriptional activity - cell viability counter screen (AID 720653; active means well fitted curve in the direction sought with a large enough effect in the repeat runs; an effect the other way counts as inactive or inconclusive); conditions: ARE-bla HepG2 viability, CellTiter-Glo ATP luminescence, 16 h; max response: stronger effect = lower value
# Outline: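 Cytotoxicity counter screen: intracellular ATP quantified by CellTiter-Glo luminescence in the same ARE-bla HepG2 plates, after 16 h compound exposure and a 2 h beta-lactamase substrate step.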
# [26] = qHTS assay for cell viability of HEK293 cells (AID 743288); conditions: ATP luminescence (CellTiter-Glo), 18 h; max response: stronger effect = lower value; further: nearly all actives have a fitted effect of over 50% in size
# Outline: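 ATP luminescence (CellTiter-Glo) reports metabolically competent cell number after parental HEK293 cells, 2,000/well, were treated with DMSO-dissolved compounds for 18 h at 37 C; reagent incubation 30 min, room temperature.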
# [27] = qHTS assay for cell viability of the p53RE-bla HCT-116 cell line (AID 743292); further: nearly all actives have a fitted effect of over 55% in size
# Outline: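 ATP-based luminescent viability (CellTiter-Glo, 30 min RT) after 16 h compound treatment at 37 C of p53RE-bla HCT-116 cells, seeded at 4,000 cells/well and rested 5 h before dosing.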
# [28] = molecular target: Nuclear receptor subfamily 1 group I member 2 (Rattus norvegicus) (UniProt Q9R1A7); experiment: qHTS assay for small molecule activators of the rat pregnane X receptor (rPXR) signaling pathway (AID 651751; call rule not given here); conditions: rPXR reporter cells, luciferase (One-Glo), 24 h
# [29] = qHTS assay for small molecule activators of the human pregnane X receptor (PXR) signaling pathway (AID 720659; call rule not given here)
compound,measurement,setting,value
COc1ccc(-c2coc3ccc(O[C@@H]4O[C@@H](COC(C)=O)[C@@H](OC(C)=O)[C@@H](OC(C)=O)[C@H]4OC(C)=O)cc3c2=O)cc1,Potency,[1],inactive
same,Potency,[2],> 46 µM (inactive)
same,Potency,[3],> 46 µM (inactive)
same,Potency,[4],inactive
same,Potency,[5],inactive
same,Potency,[6],inactive
same,Potency,[7],inactive
CC1(C)CC[C@]2(C(=O)O)CC[C@]3(C)C(=CC[C@@H]4[C@@]5(C)CC[C@H](O)C(C)(C)[C@@H]5CC[C@@]43C)[C@@H]2C1,Potency,[1],inactive
same,Potency,[2],> 46 µM (inactive)
same,Potency,[3],> 46 µM (inactive)
same,Potency,[4],inactive
same,Potency,[8],inactive
same,Potency,[6],inactive
same,Potency,[7],inactive
O[C@@H]1[C@@H]2c3cc4c(cc3CN3CCC(=C[C@@H]1O)[C@H]23)OCO4,Potency,[1],15.8 µM (active)
same,Potency,[2],> 20.6 µM (inactive)
same,Potency,[4],inactive
same,Potency,[5],inactive
same,Potency,[9],inactive
CC1(C)CCC(C)(C)c2cc(C(=O)Nc3ccc(C(=O)O)cc3)ccc21,Potency,[1],31.6 µM (active)
same,Potency,[2],> 46 µM (inactive)
same,Potency,[3],> 46 µM (inactive)
same,Potency,[5],inactive
same,outcome,[10],inactive
same,activation,[11],-12.7% (inactive)
same,outcome,[12],inactive
same,Potency,[13],inactive
same,activation,[14],-10.3% (inactive)
same,Potency,[15],inactive
same,outcome,[16],inactive
same,outcome,[17],inactive
same,max response,[18],2.34%
same,max response,[19],-51.1% (inactive)
same,Potency,[20],61.1 µM (active)
same,activation,[21],1.76% (inactive)
same,activation,[22],-0.1% (inactive)
same,max response,[23],0.0193% (inactive)
same,Potency,[24],inactive
same,max response,[25],-7.97% (inactive)
same,max response,[26],1.87% (inactive)
same,Potency,[27],inactive
same,max response,[28],-9.44% (inactive)
same,outcome,[29],inactive
